Source: ChEMBL document CHEMBL4513216, “Probing the Open Global Health Chemical Diversity Library for Multistage-Active Starting Points for Next-Generation Antimalarials” (ACS Infect Dis, 2020)
The whole screen tested about 69,000 compounds, of which about 8,600 (12%) showed an effect of 50% or more. What follows is part of a selection rich in strong results, with near analogues and random picks from the rest.

Tested on: Plasmodium berghei
Assay: Screen against P. berghei liver stage (PbLuc), transformed with Luciferase, at 10uM
Format: functional, HepG2
Conditions: tested at 10 uM

Row | SMILES | INHIBITION
1 | CC(C)NC(=O)[C@]12COC[C@H]1CN(Cc1cnn(C)c1)C2 | -1.36%
2 | Cc1ccc(S(=O)(=O)NC(=O)CCOCC(C)C)s1 | 55.9%
3 | CNc1nc(C)c(C(=O)N2CCCCC2CCN2CCOCC2)s1 (stereo not given) | 13.6%
4 | COCCCNC1CCCN(c2ccc(C)nn2)C1 (stereo not given) | -28.7%
5 | CCc1ncncc1C(=O)N1CCCN(Cc2ccccc2C)CC1 | 19.6%
6 | O=c1ccc(S(=O)(=O)N2CCCC2)cn1CC1CCCCO1 (stereo not given) | -15%
7 | O=C(Cn1ccc(C(=O)O)n1)Nc1c(Cl)cccc1Cl | 19.09%
8 | CCC(Nc1nc(CCN)nc2ccccc12)c1cccs1 (stereo not given) | 51.1%
9 | O=C(c1cnccn1)N1CCc2ncnc(-c3cccnc3)c2CC1 | 32.7%
10 | O=c1[nH]c(N2CCCCC2)nc2nccc(-c3ccc4c(c3)OCO4)c12 | -5.59%
11 | Cc1ccc(CNCc2ccc(-n3nc(C)cc3C)nc2)cc1 | 72.2%
12 | CC(=O)N1N=C(c2cccs2)OC1C(=O)Nc1ccc(C)cc1 (stereo not given) | -25.1%
13 | O=C(c1ccccc1)N1CC[C@H]2C[C@@H](c3nnc(C4CC4)o3)O[C@@H]2C1 | 38.5%
14 | CS(=O)(=O)NCCCNc1ccc(C(F)(F)F)cc1C#N | 72.6%
15 | CCc1oc(C(=O)N[C@@H]2c3ccccc3C[C@@H]2O)cc1C | 12.9%
16 | CCc1nc(N2CCC3(CCC(=O)N(CCCO)C3)CC2)no1 | 35.6%
17 | Cc1ccc(CN(CCCN(C)C)Cc2cnc(N(C)C)nc2)o1 | 15.395%
18 | c1coc(-c2nc(CNCCn3cccn3)cs2)c1 | 21.5%
19 | O=C(CCNS(=O)(=O)c1ccc(Cl)cc1)NCc1ccoc1 | -11.6%
20 | Cn1cnc2c1C(COCC1CC1)CN(C(=O)c1cscn1)C2 (stereo not given) | 58.8%
21 | CC(C)c1noc(CCC(=O)NC2CCS(=O)(=O)C2)n1 (stereo not given) | -12.2%
22 | Cn1ccnc1CN1CCOC(Cc2ccccc2)C1 (stereo not given) | 0.696%
23 | Cc1nccn1CCC1CCCCN1Cc1ccncc1 (stereo not given) | -57.8%
24 | CCNc1cc2c(nn1)CCN(C(=O)c1ccc(CNC(C)=O)o1)C2 | -21.7%

Row | SMILES | INHIBITION
25 | CCS(=O)(=O)N(C)c1ccc(C(=O)N2CCCC(C)C2)cc1 (stereo not given) | 60.1%
26 | CC(C(=O)N1CCCN(Cc2cscn2)CC1)N1CCOCC1 (stereo not given) | -4.3%
27 | CC(CNC(=O)Nc1ccc(F)cc1Br)N1CCOCC1 (stereo not given) | 46.6%
28 | O=C1CCC2(CCN(CC[C@@H](O)c3ccccc3)CC2)CN1CC1CC1 | -51.7%
29 | CNc1ncccc1C(=O)N1CCCC2(C1)C(=O)N(C)c1ccccc12 (stereo not given) | -4.35%
30 | Cc1ccc(C)n1-c1c(C(=O)NCC(C)Cn2cccn2)cnn1C (stereo not given) | 5.36%
31 | O=C(Cn1ccc2cc(Br)ccc21)NCc1ccc(C(=O)O)cc1 | 13.5%
32 | Cc1nn(CCN2CCSCC2)cc1CNCC1CC1 | -22%
33 | O=C(c1cscn1)N1CC[C@H]2C[C@@H](c3ccncn3)O[C@@H]2C1 | 43.9%
34 | COC(=O)C(C)Sc1nnnn1C1CCOCC1 (stereo not given) | 23.6%
35 | Cn1c2c(c(=O)n1C)CN(S(=O)(=O)c1cccs1)CCC2 | 18.7%
36 | COCCN1CCN(c2ccc3ccc(C(=O)NC4CC4)cn23)CC1 | 18.6%
37 | O=C(NCC1CN(c2ncccn2)Cc2nccn2C1)c1cccnc1 (stereo not given) | -86.4%
38 | Cc1nc(CN(C)C2CCN(CC3CCCCC3)C2)no1 (stereo not given) | 63.4%
39 | CN1CCCC1CNC(=O)CCCOc1ccc(Cl)cc1 (stereo not given) | 24.665%
40 | COc1ccc(C[C@H]2CN(C3CCOCC3)CC[C@H]2OCC2CC2)cc1 | -24.5%
41 | COc1ccc(-c2cnc(N(C)C)nc2C2CN(C(C)=O)CCO2)cc1 (stereo not given) | 7.52%
42 | COc1ccccc1C1=NOC(CC2(C(=O)NCCO)CCOCC2)C1 (stereo not given) | 8.72%
43 | CCC1CN(CCNS(C)(=O)=O)c2ccccc2O1 (stereo not given) | -4.46%
44 | Cc1cc(C)c2nc(CN(C)C(C)c3ccncn3)cc(O)c2c1 (stereo not given) | -33.3%
45 | Cc1nccn1CCC1CCCCN1Cc1cnc(N(C)C)nc1 (stereo not given) | 33.3%
46 | O=C(c1ccoc1)N1CC[C@@H]2[C@@H](CC1)OCCN2c1cccnc1 | 45.8%
47 | CCN(CCn1cccn1)Cc1nc(-c2cc(F)ccc2F)oc1C | 26.1%
48 | c1csc(CN2CCc3ncnc(C4CCOC4)c3CC2)c1 (stereo not given) | 33%

Row | SMILES | INHIBITION
49 | Cc1cc(C2CCCN(S(=O)(=O)N(C)C)C2)ccn1 (stereo not given) | -20.6%
50 | Cc1ccc(F)c(S(=O)(=O)N2CCCC2c2ccncc2)c1 (stereo not given) | 45.3%
51 | CCc1ncc(C(=O)N2CCCCC2Cn2cccn2)s1 (stereo not given) | 33.6%
52 | Cc1ccccc1CN(CCN(C)C)Cc1ccc(S(C)(=O)=O)cc1 | 40.4%
53 | Cc1cccc(OCCNC(=O)CN2CCN(C)CC2C)c1 (stereo not given) | -43.415%
54 | CC(C)c1nc(C2CCCN2CCNS(C)(=O)=O)no1 (stereo not given) | 23.8%
55 | O=C(c1nnn(-c2ccc(Cl)cc2)n1)N(CCO)Cc1ccccc1 | -23.5%
56 | CN(Cc1ccncc1)CC1CCCN(CCc2ccc(Cl)cc2)C1 (stereo not given) | 65.9%
57 | CNc1cncc(C2CCCN2Cc2ccn(C)n2)n1 (stereo not given) | 51.5%
58 | Cc1cc(C)c2cc(CNC(C)C)c3nn(C)c(=O)n3c2c1 | 64.9%
59 | Cc1ccc(CN2CCCC(c3cncc(C)n3)C2)cn1 (stereo not given) | -6.3%
60 | CCC(CC)C(=O)N(C)CC(=O)Nc1ccc(Br)cn1 | 21.5%
61 | CC(C)CS(=O)(=O)N1C[C@@H]2C[C@H](C(=O)N(C)C)[C@H](C1)O2 | 37.5%
62 | CCNC(=O)c1cn2cc(-c3ccccc3Cl)n(CC3CC3)c(=O)c2n1 | 73.5%
63 | Cc1nn(CC(=O)N2CCN(Cc3cnn(C)c3C)CC2)cc1Br | -5.92%
64 | Cc1cccc(C(=O)N2CCCn3c(CN4CCCCC4)nnc3C2)c1 | 25.2%
65 | CC1CCCCN1C(=O)Cn1cnc(C#N)n1 (stereo not given) | 69.3%
66 | CC(=O)N1CCc2c(nc(N(C)C)nc2NCCCn2ccnc2)C1 | 18.4%
67 | COc1ccc2c(c1)OCC(Cc1cncc(N)c1)C2 (stereo not given) | 61.1%
68 | CSCc1nc(CNC(=O)c2cnn(C(C)C)c2)cs1 | 55%
69 | N#CC1(NC(=O)c2cc(Cl)ccc2OC(F)F)CCOCC1 | 45.4%
70 | Cn1cc(CCNC(=O)NC2CCN(Cc3ccccn3)CC2)cn1 | 16.8%
